The inhibition is the drop in the measured response relative to a control, in per cent.

“And” between values parts separate entries of the source, which are not always exact repeats. Identical values can stand only once. Out of some 360,000 compounds screened, about 6,200 (1.7%) were called active.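 The calls were made as follows: active = inhibition of at least 50% at 20 µM; inactive = the rest.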 The entries come from a sample that favours actives as a whole. Some structures have more than one record in an assay (separate samples or runs), and their calls can disagree.

Drawing on PubChem BioAssay AID588405 (Sanford-Burnham Center for Chemical Genomics, 2011), this text covers inhibition for 90 compounds.

This experiment can be described thus: Peg3 promoter-driven luciferase inhibitors, primary screen, cell-based, HeLa, luciferase luminescence (AID 588405). Conditions: HeLa PEG-Prom luciferase reporter, overnight, at 20 µM, stronger effect = higher value. On the technique in general: Reporter assays use an easily measured gene product as a stand-in for the process of interest.
For `CN(C(=O)CN1CCN(c2cc(-c3ccc(OCc4ccccc4)cc3)ncn2)CC1)c1ccccc1`, the inhibition is -2.84% (inactive).

Regarding `O=C1/C(=C\c2ccc([N+](=O)[O-])cc2)CS(=O)(=O)C/C1=C/c1ccc([N+](=O)[O-])cc1`, the inhibition is 100% (active).

In the case of `CC(C)C[C@H](CO)Nc1nc(N(C)c2cccc(Cl)c2)c2ncn(C(C)C)c2n1`, the inhibition was 12.4% (inactive).

Regarding `O=C(C[C@H]1C/C=C\C[C@@H](NC(=O)OCC2c3ccccc3-c3ccccc32)C(=O)O[C@@H](c2ccccc2)CNC1=O)N[C@H](CO)Cc1ccccc1`, the inhibition is 67.1% (active).

Consider `Cc1nn(-c2ccccc2)c(Cl)c1/C=N/NC(=O)c1nn(C)cc1[N+](=O)[O-]`, for which the inhibition is -116% (inactive).

As to `CC(C)C1C(=O)N(Cc2cn(CCC3OCCO3)nn2)CCS(=O)(=O)N1Cc1ccc(-c2ccccc2C(F)(F)F)cc1` (stereo not given), the inhibition was 12.5% (inactive).

In the case of `Cc1c(NS(=O)(=O)c2cccc(C(=O)Nc3ccc(SC(F)F)cc3)c2)c(=O)n(-c2ccccc2)n1C`, the inhibition was 34.6% (inactive).

Turning to `COC(=O)c1ccc2nc(-c3ccc(OC)c(OC)c3)c(Cc3ccccc3)n2c1`, the inhibition was -21.6% (inactive).

With `O=C(COC(=O)c1ccc(F)cc1F)Nc1ncccn1`, the inhibition is 22.2% (inactive).

As to `COc1ccc(S(=O)(=O)N2CCCCCC2)cc1C(=O)N(C)Cc1cccc(OC)c1OC`, the inhibition is 5.19% (inactive).

On to `Cc1ccc(-c2nn(-c3ccccc3)cc2/C=C2\SC(=S)N(CCCCCC(=O)O)C2=O)o1`, for which the inhibition was -22.9% (inactive).

On to `COC(=O)Cn1nc(-c2ccccc2)c2cc(Cl)ccc21`, for which the inhibition is 13.3% (inactive).

For the compound `OCCCNc1nccc(-c2cc(Nc3cccc(Cl)c3)ncn2)n1`, the inhibition was 97.8% (active).

Take `COc1ccc(OCC(O)CNCCNc2nccc(C(F)(F)F)n2)cc1` (stereo not given): the inhibition is 1.34% (inactive).

On to `Cc1cccn2c(=O)c(/C=C(\C#N)S(=O)(=O)c3ccc(Cl)cc3)c(N3CCC(C(N)=O)CC3)nc12`, for which the inhibition is -3.35% (inactive).

For the compound `CCCCC1S/C(=N/N=C/c2cccs2)NC1=O` (stereo not given), the inhibition is -0.95% (inactive).

`C=C(C)Cn1c(N2CCCC2)nc2c1c(=O)[nH]c(=O)n2C`: the inhibition was -3.39% (inactive).

Consider `COc1cc(/C=C2/C(=O)ON=C2C)ccc1OCc1ccccc1F`, for which the inhibition was 66.5% (active).

Regarding `O=C(NCC(O)c1nc2ccccc2[nH]1)c1ccc(Br)cc1` (stereo not given), the inhibition is -5.63% (inactive).

For the compound `COc1cnc(-c2ccccn2)nc1Oc1ccc(C(C)(C)C)cc1`, the inhibition is -4.72% (inactive).

Turning to `COc1cc(NC(=O)c2cncc(-c3ccc(C#N)cc3)c2)cc(C(=O)Nc2cccc(C(F)(F)F)c2)c1`, the inhibition is 22% (inactive) and 56% (active).

In the case of `COc1ccc(Cl)cc1NC(=O)CCS(=O)(=O)c1ccc(Br)cc1`, the inhibition was 21.8% (inactive).

As for `COc1ccc(C(N)c2csc(NC(=O)Nc3cccc(C(F)(F)F)c3)n2)cc1` (stereo not given), the inhibition was 96.6% (active).

`CC1=C(C(=O)N(C(C)C)C(C)C)CC(CC(=O)NCC2CCCCC2)C(=O)N1Cc1ccccc1` (stereo not given): the inhibition is 11.2% (inactive).

`O=c1oc2ccccc2cc1-c1cn(-c2ccccc2)c(=S)[nH]1`: the inhibition was 98.7% (active).

For `Nc1nonc1-n1nnc(C(=O)N/N=C/c2cc(Br)ccc2O)c1CSC1=NCCS1`, the inhibition was 56.4% (active).

Regarding `CCc1ccc2c(c1)NC(=O)C2(C)Cc1ccc(OC(F)(F)F)cc1` (stereo not given), the inhibition is 32.7% (inactive).

On to `Cc1cc(C)c2nc3nc(C)cc(C)c3c(N)c2c1`, for which the inhibition was 59.9% (active).

On to `COc1ccccc1-n1nnnc1S(=O)(=O)Cc1ccc(Cl)cc1`, for which the inhibition was 108% (active).

Take `O=c1[nH]nc(SCCS(=O)(=O)c2ccc(F)cc2)n1-c1ccccc1C(F)(F)F`: the inhibition was -139% (inactive).

Consider `O=C(COC(=O)c1ccc(O)cc1O)NC(=O)c1ccccc1`, for which the inhibition was 19.7% (inactive).

With `Cc1c(-c2ccccc2)n[nH]c1C(=O)N=Nc1c(O)[nH]c2ccccc12`, the inhibition was -126% (inactive).

For the compound `CCC(C)C(CO)NC(=O)/C=C/[C@H]1O[C@@H](n2cnc3c(NC(=O)c4ccccc4)ncnc32)[C@H](O)[C@@H]1O` (stereo not given in full), the inhibition is 10.6% (inactive).

Consider `O=C(O)C(=Cc1ccc([N+](=O)[O-])cc1)CCc1ccccc1`, for which the inhibition is -9.17% (inactive).

With `O=C(Nc1ccc(OCCO)cc1)c1csc([C@H]2C[C@H](O)[C@@H](CO)O2)n1`, the inhibition is 14.9% (inactive).

With `CCN(CC(=O)Nc1c(F)cccc1F)C(=O)c1ccc(S(=O)(=O)N2CCCCC2)cc1`, the inhibition was 3.57% (inactive).

For the compound `CC(=O)Nc1ccc(Nc2c([N+](=O)[O-])cc(S(C)(=O)=O)cc2[N+](=O)[O-])cc1`, the inhibition was 3.04% (inactive).

As to `O=C(NCc1ccccc1)C(c1ccco1)N(C(=O)c1csnn1)c1ccccc1F` (stereo not given), the inhibition was 5.02% (inactive).

Regarding `NC(Cc1ccc(F)cc1)c1csc(Nc2nncc3ccccc23)n1` (stereo not given), the inhibition is 103% (active).

Consider `COc1cccc(-c2sc3ccc(OC)cc3c2-c2ccc(OCCN3CCCCC3)cc2)c1`, for which the inhibition is 87.9% (active).

On to `Fc1ccccc1COc1ccccc1CNCc1ccncc1`, for which the inhibition is 18.9% (inactive).

As to `COc1ccc(Br)c(Cn2c(C)c(C(=O)NCc3cccs3)sc2=O)c1`, the inhibition is 7.67% (inactive).

Regarding `CCCC(=O)N1CCC1(C)C(=O)NCc1ccc(SC)cc1` (stereo not given), the inhibition is -5.97% (inactive).

As to `Cc1cc(C(=O)CCl)c(C)n1CC1COc2ccccc2O1` (stereo not given), the inhibition is 103% (active).

Turning to `Cc1cc(C(=O)COC(=O)CNC(=O)c2ccc(F)cc2)c(C)n1Cc1ccco1`, the inhibition was -257% (inactive).

Consider `CN1CCc2ccccc2C1Cc1ccccc1NC(=O)c1sc2ccccc2c1Cl` (stereo not given), for which the inhibition was -137% (inactive).

Regarding `NC(=O)CSc1nnc(NC(=O)c2ccc(Br)o2)s1`, the inhibition is -5.94% (inactive).

On to `C=CCn1c(COc2cccc3cccnc23)nnc1SCC(=O)OC`, for which the inhibition is 16.7% (inactive).

With `C=CC[C@@H](CC(=O)N[C@H](CO)Cc1ccccc1)C(=O)N[C@H](C)COC(=O)[C@@H](CC=C)Cc1ccc(F)cc1`, the inhibition is 12.6% (inactive).

Consider `CCCc1nc2c(c(=O)c3ccccc3n2C)c(=O)n1C1CCCCCC1`, for which the inhibition is -44.1% (inactive).

For the compound `COCCNc1nc(NCc2ccc(NC(C)=O)cc2)c2sccc2n1`, the inhibition was 20.4% (inactive).

As for `CNC(=O)C1CC(=O)N(c2ccc(OCC(=O)Nc3ccccc3C)cc2)C1` (stereo not given), the inhibition was -61.3% (inactive).

`O=C(COC(=O)C12CC3CC(CC(O)(C3)C1)C2)NC12CC3CC(CC(C3)C1)C2`: the inhibition was 9.7% (inactive).

Take `CCCCC(=O)N(C)c1c(CC)nc2c(OCc3ccc(S(C)(=O)=O)cc3)cccn12`: the inhibition was -0.29% (inactive).

Consider `COc1ccc(NC(=O)c2sc(=O)n(Cc3ccc(S(=O)(=O)N(C)C)cc3)c2C)cc1`, for which the inhibition was 2.16% (inactive).

As to `O=S1(=O)C[C@@H](N2CCN(CCO)CC2)[C@H](COCc2ccccc2)N1`, the inhibition was -0.57% (inactive).

In the case of `c1ccc(Cc2c(-c3ccco3)nc3c4ccccc4ccn23)cc1`, the inhibition is -310% (inactive).

Turning to `CCCCn1c(N)c(N2CCOCC2)c(=O)n(CC(=O)NCCc2ccccc2)c1=O`, the inhibition is 2.61% (inactive).

As for `CC(=O)Nc1ccc(C=CC(=O)c2ccc([N+](=O)[O-])cc2)cc1`, the inhibition is 4.26% (inactive).

For the compound `O=[N+]([O-])c1c(NCCO)cc(Sc2nc3ccccc3s2)c2nonc12`, the inhibition was 102% (active).

For `COc1ccccc1-c1c(C#N)c(N)nc2c1CCC2`, the inhibition is 8.52% (inactive).

As for `COc1ccc(-c2ccc(OC(=O)NC3CCS(=O)(=O)C3)cc2)cc1` (stereo not given), the inhibition was -160% (inactive).

Turning to `CN(C)C(=O)c1cccc(-c2cnc3c(NC=O)cc(-c4ccc(F)cc4)cn23)c1`, the inhibition is 35.5% (inactive).

With `Cc1ccccc1OCCC(=O)OCC(=O)NC(C)c1ccccc1` (stereo not given), the inhibition is -0.76% (inactive).

Regarding `c1ccc(-n2cccc2)c(N2CCCCC2)c1`, the inhibition is 2.67% (inactive).

For `COc1ccc(-c2cc(NC(C)=O)c3ncc(-c4cc(OC)c(OC)c(OC)c4)n3c2)cn1`, the inhibition is 9.76% (inactive).

Consider `COc1ccc(/C=C/C(=O)c2c(O)cc(OC)cc2OC)cc1`, for which the inhibition is -132% (inactive).

As to `c1ccc(C[C@H]2CNCCN2CCC23CC4CC(CC(C4)C2)C3)cc1`, the inhibition was 96.8% (active).

In the case of `Cc1cccc(C)c1NC(=O)CN1CCN(c2ccc(F)cc2)CC1`, the inhibition was 5.77% (inactive).

With `COc1ccc2sc(-c3ccc(S(C)(=O)=O)cc3)c(-c3ccc(C(N)=O)cc3)c2c1`, the inhibition was 3.59% (inactive).

Consider `CC(CC(=O)O)C(=O)c1ccc(Cl)c([N+](=O)[O-])c1` (stereo not given), for which the inhibition is 1.7% (inactive).

`Cc1nn(CC(=O)NCCc2ccccc2)c(=O)c2cc3occc3n12`: the inhibition was -8.09% (inactive).

For `COc1ccc(C(=O)O/N=C(\N)Cc2ccc(Cl)cc2Cl)cc1OC`, the inhibition is 110% (active).

Turning to `Cc1ccc(S(=O)(=O)N2CC[C@H]3[C@@H](C2)C(=O)C[C@@H](c2ccccc2)N3S(=O)(=O)c2ccc(C)cc2)cc1`, the inhibition is -19.4% (inactive).

For `COc1cccc(/C=N/Nc2cc(C)nc(-c3ccccc3O)n2)c1O`, the inhibition is 79.9% (active).

In the case of `COc1ccc(NC(=O)/C(Cl)=C(/Cl)S(=O)Cc2ccc(C)cc2)cn1` (stereo not given), the inhibition was 109% (active).

For the compound `CCCC[C@@H]1CN=C(N)N1CCc1cc(C(F)(F)F)cc(C(F)(F)F)c1`, the inhibition was 64.1% (active).

Turning to `Cc1cc(C(C)(C)C)cc(C)c1N`, the inhibition is 6.32% (inactive).

Consider `Cc1nc(C(F)(F)F)ccc1C(=O)N1CCC1(C)C(=O)NS(=O)(=O)c1ccccc1` (stereo not given), for which the inhibition was 11.6% (inactive).

`CCC1(C)Cc2c(sc3nnn(CC(=O)Nc4ccc(Cl)cc4)c(=O)c23)CO1` (stereo not given): the inhibition was 11.2% (inactive).

As for `C#CCOc1ccc(/C=C2/C(=O)ON=C2C)cc1OCC`, the inhibition is 27.9% (inactive).

`O=C1CC(c2cccc(Br)c2)C2=C(CCCC2=O)N1` (stereo not given): the inhibition is -11.1% (inactive).

As to `CN(CCOc1ccc(CC2SC(=O)NC2=O)cc1)c1ccccn1` (stereo not given), the inhibition was -26.7% (inactive) and -30.1% (inactive).

For `C=CCc1cccc2cc(C(=O)N3CCN(C(=O)OCC)CC3)c(=O)oc12`, the inhibition is 22.4% (inactive).

As to `Cc1nc2c(OCc3cccc(Cl)c3)cccn2c1N(C)CC1CC1`, the inhibition was -12.2% (inactive).

Regarding `O=C(Nc1ccc2c(c1)OCCO2)C(C1CC1)N1CCC(Cc2ccccc2)CC1` (stereo not given), the inhibition was -10.2% (inactive).

For `CC(=O)Nc1cccc(-c2cc(NC(C)=O)c3ncc(-c4ccccc4)n3c2)c1`, the inhibition is 20.6% (inactive).

In the case of `Cc1ccc(C)c(NC(CC(=O)c2ccccc2)C(=O)OCC(=O)c2cccs2)c1` (stereo not given), the inhibition was -74.6% (inactive).

As to `CCOC(=O)c1c(C)[nH]c(C)c1S(=O)(=O)NCCCc1ccco1`, the inhibition is -7.04% (inactive).

With `O=C(NCCN1CCOCC1)c1ccc(/C=C2\Sc3ccccc3N(Cc3ccc(F)cc3)C2=O)cc1`, the inhibition was 66.6% (active).
